# In the supplement of paper PMC6555819:
# What was measured:
# Assay in all cases: PBM binding z-score (relative to random genomic background probes); higher = stronger binding; sequences stand for … in GC…GCGATTGACAGCGTAGAATGAAGG
# [1] = test system: PPARg:RXRa DBDmut IVT, anti-RXR (DBD mutation: RXRa K156A/R161A, NR concentration 270 nM, RXRa partner concentration 90 nM)
# Procedure, shortened: (§1)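 Custom Agilent 4×180K protein-binding microarrays carried double-stranded probes. Their 34-nt variable regions held direct-repeat seeds, single-nucleotide variants, half-site ablations and random human genomic background sequences. Arrays were incubated 1 h with ligand-free nuclear receptor dimers in PBS pH 7.4, 2% milk, 0.02% Triton X-100, 1 mM DTT, 0.2 mg/mL BSA and 0.4 mg/ml salmon testes DNA. Antibodies against each partner (one per run) detected binding, and scanned fluorescence was regression-normalized. Binding z-scores use random background probes as reference.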
# [2] = test system: PPARg:RXRa IVT, anti-PPARg (NR concentration 270 nM, RXRa partner concentration 90 nM)
# Procedure, shortened: as §1
# [3] = test system: PPARg DBDmut:RXRa IVT, anti-PPARg (DBD mutation: PPARg1 K132A/R137A, NR concentration 270 nM, RXRa partner concentration 90 nM)
# Procedure, shortened: as §1
# [4] = test system: PPARg DBDmut IVT, anti-PPARg (DBD mutation: PPARg1 K132A/R137A, NR concentration 270 nM)
# Procedure, shortened: as §1
# [5] = test system: PPARg homodimer (NR concentration 180 nM)
# Procedure, shortened: as §1
# [6] = test system: PXR:RXRa (NR concentration 270 nM, RXRa partner concentration 90 nM)
# Procedure, shortened: as §1
# [7] = test system: PXR homodimer (NR concentration 270 nM)
# Procedure, shortened: as §1
# [8] = test system: RARa:RXR (NR concentration 270 nM, RXRa partner concentration 90 nM)
# Procedure, shortened: as §1
# [9] = test system: RARa homodimer (NR concentration 270 nM)
# Procedure, shortened: as §1
# [10] = test system: RARb:RXRa (NR concentration 270 nM, RXRa partner concentration 90 nM)
# Procedure, shortened: as §1
Sequence,PBM binding z-score [1],PBM binding z-score [2],PBM binding z-score [3],PBM binding z-score [4],PBM binding z-score [5],PBM binding z-score [6],PBM binding z-score [7],PBM binding z-score [8],PBM binding z-score [9],PBM binding z-score [10]
CCTTACCGGTCACTCCAGGTTATAGCATCGGAGT,1.13,1.44,-0.00194,-0.042,1.6,1.94,1.24,1.37,1.2,2.9
CCTGCTAGGTCAAGGTCAGCTAATCTACAGTATG,4.9,4.64,0.201,-0.28,2.21,3.45,0.401,3.88,1.15,5.09
CCTACTGGGCCAAAGGTCATTGGTTCCAATGCTC,5.02,6.55,0.0482,-0.387,2.89,5.41,2.21,6.04,0.819,4.51
GATATAGGGTCAAGGCCAGAGTACGCGTATTGAT,4,4.64,1.73,1.98,3.01,4.14,0.146,4.91,1.13,4.62
GTACTAAGGTGAATAGGTCGTTGATGAGTAGGCG,2.8,3.12,0.603,0.0798,1.34,1.22,0.545,2.45,1.14,2.62
CCTACTGGGCCATTCAGAGGTGATTGATCATATG,3.85,3.8,0.186,-0.0997,0.152,0.147,-0.0295,0.451,0.129,0.622
CCTATTAGTTTACCATAAGGGCAACCGAAGCTCG,0.246,0.459,0.256,1.25,1.47,0.681,1.08,0.819,1.51,1.6
AGAACGAGGGCATTGAGTTGATAGCACGGGTGGC,2.94,2.27,0.115,-0.519,0.179,2.79,9.1,0.267,-0.274,1.87
TCTAGTTGGTCAAAAGTCACACACTCGAAATGCG,2.33,2.69,0.872,1.33,2,1.02,0.426,1.64,1.24,1.35
ACTAGCAGGCCAGGTTTGGGTCACTCAAACAAAG,-0.173,0.446,-0.511,-0.687,0.235,0.351,-0.166,1.17,-0.279,1.32
TCTTGTAGATCAAGCAGGTTAATAAAGCCTGAGT,1.48,0.498,-0.163,0.466,0.27,0.447,0.326,0.406,0.125,-0.0389
TCATATAGGTAAAGGGTGAAAGTCGGTGTGGTAA,4.48,4.59,0.928,1.03,1.99,1.31,0.961,2.03,2.05,1.46
TGACCAAGGTGAGCTGAGGTCGTTGATCCAACTC,0.169,1.43,0.123,-1.59,-0.0589,4.67,0.0412,1.84,-0.758,1.69
CAGACTAGGTCACAGAGGTCAAAGTCCGTGCGTA,7.57,8,2.36,0.704,4.93,6.65,11.5,7.28,2.93,5.07
TCTATTAGTTGAAGGGCAACGGACGAGTCCGTTT,2.22,0.812,0.14,0.912,0.894,0.785,1.18,0.778,0.625,1.76
CCACACAGGTGAAAGGTAACTCAGTCTGGTACGC,2.15,3.2,0.0609,0.1,1.3,1.22,0.292,1.76,0.461,1.38
CCTGCAAGGTCAATGGTCAGCTAAAGCAGCTCGC,2.93,2.76,-0.252,-1.15,2.72,3.78,0.469,4.56,0.759,5.01
AGAACGAGGGCACGCTGAGCTGATAGCAGAGTAG,4.56,3.89,0.483,-0.228,0.179,-0.0742,-0.541,0.485,-0.937,2.39
CCTACTGGGCCATCAGATCATTGATATCAACGTT,4.57,3.97,0.261,0.0377,-0.139,-0.487,-0.238,-0.391,0.289,0.228
CGTCTAAGGTCAGAGAGGTCAGTGAATGCCGAGT,3.8,3.69,0.924,-0.453,4.52,6.51,12,5.99,1.28,5.56
ATCGAAAGGTCGAGGTGATTATAGAGAAAGGGAA,0.469,2.16,1.08,1.21,1.85,2.51,0.0251,3,0.473,4.2
CTCGAAAAGTCGTGCTCAGGTGAGTATACCAAAC,-0.109,0.391,0.0169,0.325,1.15,0.0376,0.0183,0.523,-0.119,0.264
CAAACTAGGTCAAGGTCATAGTCGGTTTGTGCCA,8.52,8.68,4.59,1.94,4.4,5.2,2.73,5.56,1.31,4.97
CCTTACGGGTCACTCCAGGCTATAGCATCGGAGT,2.55,3.11,-0.0425,-0.418,0.988,3.3,-0.213,3.16,0.0642,3.51
CTGAGTAGGTTATGGGGCATTCAGGCAACGGTGA,4.73,4.47,0.603,-0.059,0.463,0.0232,0.0116,0.559,-0.472,0.942
